# Laboratory results published in PubChem BioAssay AID1159580 (chemical genetic matrix, 2015).
# About 2,000 (36%) of roughly 5,500 compounds were called active. Roughly 18% stayed inconclusive and do not appear here. Some of the results follow. Unmarked numbers belong to inactive results. Cut-off read from the data, not from the text of the source: active = normalized growth mostly below about 0.91 (no sharp cut-off); inconclusive = no clear call, values can overlap the other calls; inactive = mostly above about 0.92.
# Assay: chemical genetic growth profiling, strain panel (AID 1159580);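 note: tested at 20 µM; growth read once vehicle control cultures reached saturation at 30 °C; 1 = growth at the plate median or of vehicle wells; lower values mean less growth of the strain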
# Conditions: growth OD
compound,measurement,setting,value
Nc1nc2c(ncn2C2C[C@H](O)[C@@H](CO)O2)c(=O)[nH]1 (stereo partly specified),normalized growth,"S. cerevisiae deletion strains, locus YAL013W, strain DEP1, active compounds read low",0.995
same,normalized growth,"S. cerevisiae deletion strains, locus YBR021W, strain FUR4, active compounds read low",1
same,normalized growth,"S. cerevisiae deletion strains, locus YBR229C, strain ROT2, active compounds read low",0.997
same,normalized growth,"S. cerevisiae deletion strains, locus YCL029C, strain bik1, active compounds read low",0.573 (active)
same,normalized growth,"S. cerevisiae deletion strains, locus YDL035C, strain GPR1, active compounds read low",1.02
same,normalized growth,"S. cerevisiae deletion strains, locus YDL074C, strain BRE1, active compounds read low",1.02
same,normalized growth,"S. cerevisiae deletion strains, locus YDL101C, strain DUN1, active compounds read low",1
same,normalized growth,"S. cerevisiae deletion strains, locus YDL134C, strain PPH21, active compounds read low",1.01
same,normalized growth,"S. cerevisiae deletion strains, locus YDL185W, strain tfp1, active compounds read low",0.999
same,normalized growth,"S. cerevisiae deletion strains, locus YDL192W, strain arf1, active compounds read low",0.179 (active)
same,normalized growth,"S. cerevisiae deletion strains, locus YDR101C, strain arx1, active compounds read low",0.447 (active)
same,normalized growth,"S. cerevisiae deletion strains, locus YDR150W, strain NUM1, active compounds read low",1.02
same,normalized growth,"S. cerevisiae deletion strains, locus YDR162C, strain NBP2, active compounds read low",1
same,normalized growth,"S. cerevisiae deletion strains, locus YDR318W, strain mcm21, active compounds read low",0.322 (active)
same,normalized growth,"S. cerevisiae deletion strains, locus YDR388W, active compounds read low",0.162 (active)
same,normalized growth,"S. cerevisiae deletion strains, locus YDR502C, strain sam2, active compounds read low",0.359 (active)
same,normalized growth,"S. cerevisiae deletion strains, locus YEL061C, strain CIN8, active compounds read low",0.979
same,normalized growth,"S. cerevisiae deletion strains, locus YER110C, active compounds read low",0.627 (active)
same,normalized growth,"S. cerevisiae deletion strains, locus YER155C, strain BEM2, active compounds read low",0.994
same,normalized growth,"S. cerevisiae deletion strains, locus YER167W, strain BCK2, active compounds read low",1.01
same,normalized growth,"S. cerevisiae deletion strains, locus YGL078C, strain dbp3, active compounds read low",1
same,normalized growth,"S. cerevisiae deletion strains, locus YGL086W, strain mad1, active compounds read low",0.357 (active)
same,normalized growth,"S. cerevisiae deletion strains, locus YGL248W, strain PDE1, active compounds read low",0.996
same,normalized growth,"S. cerevisiae deletion strains, locus YGR078C, strain PAC10, active compounds read low",1
same,normalized growth,"S. cerevisiae deletion strains, locus YGR135W, strain pre9, active compounds read low",0.328 (active)
same,normalized growth,"S. cerevisiae deletion strains, locus YGR229C, strain SMI1, active compounds read low",1.01
same,normalized growth,"S. cerevisiae deletion strains, locus YGR252W, strain gcn5, active compounds read low",0.352 (active)
same,normalized growth,"S. cerevisiae deletion strains, locus YHR030C, strain SLT2, active compounds read low",1.01
same,normalized growth,"S. cerevisiae deletion strains, locus YHR079C, strain IRE1 (second series), active compounds read low",0.446 (active)
same,normalized growth,"S. cerevisiae deletion strains, locus YHR094C, strain hxt1, active compounds read low",0.456 (active)
same,normalized growth,"S. cerevisiae deletion strains, locus YHR129C, strain ARP1, active compounds read low",1
same,normalized growth,"S. cerevisiae deletion strains, locus YHR200W, strain rpn10, active compounds read low",0.357 (active)
same,normalized growth,"S. cerevisiae deletion strains, locus YIL066C, strain RNR3, active compounds read low",1.03
same,normalized growth,"S. cerevisiae deletion strains, locus YIL073C, strain SPO22, active compounds read low",1.1
same,normalized growth,"S. cerevisiae deletion strains, locus YIL125W, strain kgd1, active compounds read low",1.01
same,normalized growth,"S. cerevisiae deletion strains, locus YIR030C, strain dcg1, active compounds read low",0.46 (active)
same,normalized growth,"S. cerevisiae deletion strains, locus YJL095W, strain BCK1, active compounds read low",1
same,normalized growth,"S. cerevisiae deletion strains, locus YJL134W, strain LCB3, active compounds read low",1
same,normalized growth,"S. cerevisiae deletion strains, locus YJL168C, strain set2, active compounds read low",0.527 (active)
same,normalized growth,"S. cerevisiae deletion strains, locus YJL187C, strain SWE1 (second series), active compounds read low",1.01
same,normalized growth,"S. cerevisiae deletion strains, locus YJR043C, strain POL32, active compounds read low",1
same,normalized growth,"S. cerevisiae deletion strains, locus YJR075W, strain HOC1, active compounds read low",0.992
same,normalized growth,"S. cerevisiae deletion strains, locus YKL009W, strain mrt4, active compounds read low",1.02
same,normalized growth,"S. cerevisiae deletion strains, locus YKL068W, active compounds read low",1.01
same,normalized growth,"S. cerevisiae deletion strains, locus YKL085W, strain MDH1 (second series), active compounds read low",1.01
same,normalized growth,"S. cerevisiae deletion strains, locus YKL085W, strain MDH1, active compounds read low",1.01
same,normalized growth,"S. cerevisiae deletion strains, locus YKL190W, strain CNB1, active compounds read low",1
same,normalized growth,"S. cerevisiae deletion strains, locus YKR001C, strain vps1, active compounds read low",0.189 (active)
same,normalized growth,"S. cerevisiae deletion strains, locus YLR039C, strain RIC1, active compounds read low",1.02
same,normalized growth,"S. cerevisiae deletion strains, locus YLR058C, strain SHM2, active compounds read low",1
same,normalized growth,"S. cerevisiae deletion strains, locus YLR102C, strain apc9, active compounds read low",0.543 (active)
same,normalized growth,"S. cerevisiae deletion strains, locus YLR262C, strain YPT6, active compounds read low",1.08
same,normalized growth,"S. cerevisiae deletion strains, locus YLR268W, strain sec22, active compounds read low",0.406 (active)
same,normalized growth,"S. cerevisiae deletion strains, locus YLR330W, strain CHS5, active compounds read low",0.995
same,normalized growth,"S. cerevisiae deletion strains, locus YLR342W, strain FKS1 (second series), active compounds read low",1.04
same,normalized growth,"S. cerevisiae deletion strains, locus YLR371W, strain rom2, active compounds read low",0.391 (active)
same,normalized growth,"S. cerevisiae deletion strains, locus YLR418C, strain cdc73, active compounds read low",0.261 (active)
same,normalized growth,"S. cerevisiae deletion strains, locus YML016C, strain PPZ1, active compounds read low",1.01
same,normalized growth,"S. cerevisiae deletion strains, locus YML032C, strain rad52, active compounds read low",0.408 (active)
same,normalized growth,"S. cerevisiae deletion strains, locus YML124C, strain tub3, active compounds read low",0.554 (active)
same,normalized growth,"S. cerevisiae deletion strains, locus YMR078C, strain ctf18, active compounds read low",0.852 (active)
same,normalized growth,"S. cerevisiae deletion strains, locus YMR223W, strain ubp8, active compounds read low",0.315 (active)
same,normalized growth,"S. cerevisiae deletion strains, locus YMR263W, strain SAP30, active compounds read low",1.01
same,normalized growth,"S. cerevisiae deletion strains, locus YMR307W, strain GAS1, active compounds read low",1.01
same,normalized growth,"S. cerevisiae deletion strains, locus YNL067W, strain RPL9B, active compounds read low",1.01
same,normalized growth,"S. cerevisiae deletion strains, locus YNL128W, strain TEP1, active compounds read low",1
same,normalized growth,"S. cerevisiae deletion strains, locus YNL153C, strain GIM3, active compounds read low",1.01
same,normalized growth,"S. cerevisiae deletion strains, locus YNL233W, strain BNI4, active compounds read low",1
same,normalized growth,"S. cerevisiae deletion strains, locus YNL250W, strain rad50, active compounds read low",1.02
same,normalized growth,"S. cerevisiae deletion strains, locus YNL271C, strain bni1, active compounds read low",1.02
same,normalized growth,"S. cerevisiae deletion strains, locus YNL298W, strain CLA4, active compounds read low",1.03
same,normalized growth,"S. cerevisiae deletion strains, locus YNL307C, strain MCK1, active compounds read low",0.222 (active)
same,normalized growth,"S. cerevisiae deletion strains, locus YNL322C, strain KRE1, active compounds read low",1
same,normalized growth,"S. cerevisiae deletion strains, locus YNR052C, strain pop2, active compounds read low",0.137 (active)
same,normalized growth,"S. cerevisiae deletion strains, locus YOL006C, strain TOP1, active compounds read low",1.04
same,normalized growth,"S. cerevisiae deletion strains, locus YOL012C, strain htz1",2.5 [resistant] (active)
same,normalized growth,"S. cerevisiae deletion strains, locus YOL147C, strain pex11, active compounds read low",0.451 (active)
same,normalized growth,"S. cerevisiae deletion strains, locus YOR061W, strain CKA2, active compounds read low",0.998
same,normalized growth,"S. cerevisiae deletion strains, locus YOR069W, strain VPS5, active compounds read low",1
same,normalized growth,"S. cerevisiae deletion strains, locus YOR136W, strain idh2, active compounds read low",0.531 (active)
same,normalized growth,"S. cerevisiae deletion strains, locus YOR144C, strain elg1, active compounds read low",0.619 (active)
same,normalized growth,"S. cerevisiae deletion strains, locus YOR184W, strain ser1, active compounds read low",1.02
same,normalized growth,"S. cerevisiae deletion strains, locus YOR316C, strain cot1, active compounds read low",0.416 (active)
same,normalized growth,"S. cerevisiae deletion strains, locus YPL055C, strain LGE1, active compounds read low",0.976
same,normalized growth,"S. cerevisiae deletion strains, locus YPL241C, strain CIN2, active compounds read low",0.98
same,normalized growth,"S. cerevisiae deletion strains, locus YPR119W, strain clb2, active compounds read low",0.645 (active)
same,normalized growth,"S. cerevisiae deletion strains, locus YPR141C, strain kar3, active compounds read low",1.02
same,normalized growth,"S. cerevisiae deletion strains, locus YPR163C, strain tif3, active compounds read low",0.37 (active)
same,normalized growth,"S. cerevisiae deletion strains, locus YPR167C, strain met16, active compounds read low",0.33 (active)
same,normalized growth,"S. cerevisiae deletion strains, strain wtn01, active compounds read low",0.229 (active)
same,normalized growth,"S. cerevisiae strains, strain wild type, active compounds read low",0.984
